Data as given in PubChem BioAssay.
Activity calls are given as the source filed them.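 The calls were made as follows, unless noted: active = mean z-score across replicates of 1.96 or higher in either the MELAS or the Rieske mutant cell line; inactive = the rest.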

What was measured:
[1] = viability loss with induced miR-34 in A549 – imaging, A549 dox-inducible miR-34, nuclei and caspase counts, primary screen (AID 1347080;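 active = compounds whose cell count with miR-34 switched on is under 0.7 times the count with it off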); conditions: A549 miR-34 inducible, Hoechst nuclei count, 48 h
[2] = MELAS cybrid and Rieske KO viability enhancers – cell-based, MELAS cybrids, Rieske KO mouse fibroblasts, CellTiter-Glo, primary screen (AID 1508586); conditions: low glucose;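 also: z relative to plate mean and SD of compound and empty wells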
[3] = stronger effect = lower value, cell number ratio, induced over uninduced
[4] = measured here: relative caspase fold change +Dox/-Dox
[5] = measured here: total cells with miR-34 induction, stronger effect = lower value
[6] = measured here: total cells without miR-34 induction
[7] = MELAS cybrid survival, CellTiter-Glo 48 h, stronger effect = higher value
[8] = Rieske KO mouse fibroblast survival, CellTiter-Glo 72 h
Also: test concentration not given here.

| Compound | fold change [1, 3] | fold change [1, 4] | cell count [1, 5] | cell count [1, 6] | z-score [2, 7] | z-score [2, 8] |
| --- | --- | --- | --- | --- | --- | --- |
| O=C(NCCO)c1cccc(-c2cc(Nc3ccc(OC(F)(F)F)cc3)ncn2)c1 | 0.847 (inactive) | 0.626 | 7400 | 8740 | -0.469 (inactive) | 0.943 |
| COc1ccc(CCc2nc3cc(-c4c(C)noc4C)ccc3n2CC(C)N2CCOCC2)cc1Cl (centres undefined) | 0.88 (inactive) | 0.277 | 7240 | 8230 | -0.0999 (inactive) | -1.46 |
| O=C1c2c(O)cccc2[C@H]([C@@H]2OC(CO)C(O)C(O)C2O)c2cc(CO)cc(O)c21 (some centres undefined) | 0.88 (inactive) | 0.843 | 8560 | 9720 | -0.344 (inactive) | -0.143 |
| CC(C)c1ccc(NC(=O)Cn2cnc3c2c(=O)n(C)c(=O)n3C)cc1 | 0.933 (inactive) | 1.42 | 7540 | 8090 | 0.298 (inactive) | -0.444 |
| Nc1nc(CC(=O)Nc2ccc(CCNCC(O)c3ccccc3)cc2)cs1 (centres undefined) | 0.898 (inactive) | 1.03 | 8660 | 9650 | -0.0817 (inactive) | -0.148 |
| CCOC(=O)O[C@@]1(C(=O)OCCl)CC[C@H]2[C@@H]3CCC4=CC(=O)C=C[C@]4(C)[C@@H]3C(O)C[C@@]21C (some centres undefined) | 0.859 (inactive) | 1.25 | 5320 | 6190 | -0.313 (inactive) | -0.191 |
| Cc1ccc(-c2c(-c3nn(C)c4ncnc(N5CCC(N6CCCCC6)C5)c34)cnn2C)cc1 (centres undefined) | 0.989 (inactive) | 0.458 | 8040 | 8120 | -0.254 (inactive) | -0.0628 |
| COc1cc(C2Oc3ccc(C4Oc5cc(O)cc(O)c5C(=O)C4O)cc3OC2CO)ccc1O (centres undefined) | 0.913 (inactive) | 0.744 | 8070 | 8840 | -0.245 (inactive) | -0.07 |
| COC1C=CC=C(C)C(=O)NC2=CC(=O)C(NCCN(C)C)=C(CC(C)CC(OC)C(O)C(C)C=C(C)C1OC(N)=O)C2=O (centres undefined) | 1.03 (inactive) | 1.2 | 1450 | 1410 | 2.44 (active) | -2.5 |
| COc1c(C)c(C(=O)c2ccc(N)c(C(=O)O)c2)n2ccccc12 | 0.908 (inactive) | 0.344 | 7600 | 8370 | 0.355 (inactive) | -2.17 |
| CC(C)n1c(C=CC(O)CC(O)CC(=O)O)c(-c2ccc(F)cc2)c2ccccc21 (centres undefined) | 1.12 (inactive) | 0.928 | 1580 | 1410 | 0.699 (inactive) | -1.97 |
| CN(C)Cc1ccc(S(=O)(=O)n2ccc(C=CC(=O)NO)c2)cc1 | 0.784 (inactive) | 0.443 | 1500 | 1910 | -0.566 (inactive) | -0.298 |
| CN1CCCN(C(=O)c2cccc(-c3ccc(C=C4C(=O)Nc5ccc(Cl)cc54)o3)c2)CC1 | 0.79 (inactive) | 4.28 | 2420 | 3060 | 0.13 (inactive) | -0.12 |
| CC1(C)O[C@H]2CC(=O)OC[C@]23[C@H]2CC[C@@]4(C)C(c5ccoc5)OC(=O)C5O[C@]54[C@@]2(C)C(=O)C[C@@H]13 (some centres undefined) | 0.854 (inactive) | 0.906 | 8580 | 10000 | -0.275 (inactive) | -0.503 |
| O=C(C=Cc1ccc(CN(CCO)CCc2c[nH]c3ccccc23)cc1)NO | 0.866 (inactive) | 0.616 | 944 | 1090 | -0.188 (inactive) | -2.63 |
| CN1CCN(C(=O)c2cc3cc(Cl)ccc3[nH]2)CC1 | 1 (inactive) | 0.614 | 8330 | 8310 | -0.282 (inactive) | -0.0205 |
| CCCCC(=O)OC1CC[C@H]2[C@@H]3CCc4cc(O)ccc4[C@@H]3CC[C@]12C (some centres undefined) | 0.855 (inactive) | 0.887 | 7760 | 9080 | -0.195 (inactive) | -0.141 |
| CNC1C(O)C(NC)[C@H]2O[C@@]3(O)C(=O)CC(C)O[C@H]3O[C@@H]2C1O (some centres undefined) | 1.01 (inactive) | 0.997 | 9590 | 9460 | -0.277 (inactive) | 0.762 |
| CC(C)(O)CCC(O)[C@](C)(O)C1CC[C@@]2(O)C3=CC(=O)[C@@H]4CC(O)C(O)C[C@]4(C)[C@@H]3CC[C@]12C (some centres undefined) | 0.992 (inactive) | 0.932 | 10200 | 10300 | -0.354 (inactive) | 0.685 |
| CC1OC(O)C(O)C(O)C1O (centres undefined) | 0.984 (inactive) | 1 | 7230 | 7350 | -0.0523 (inactive) | -0.0922 |
| CCn1c(N)c(C(=O)NC)c(=O)c2ccc(C#C[C@@](C)(O)COC)nc21 | 0.913 (inactive) | 0.578 | 6630 | 7260 | -0.356 (inactive) | -0.157 |
| CC[C@]1(O)C[C@H]2CN(CCc3c([nH]c4ccccc34)[C@@](C(=O)OC)(c3cc4c(cc3OC)N(C)[C@@H]3C45CCN4CC=C[C@@](CC)(C(OC(C)=O)[C@]3(O)C(=O)OC)[C@H]45)C2)C1 (some centres undefined) | 1.18 (inactive) | 0.78 | 1480 | 1260 | 0.649 (inactive) | -0.168 |

| Compound | fold change [1, 3] | fold change [1, 4] | cell count [1, 5] | cell count [1, 6] | z-score [2, 7] | z-score [2, 8] |
| --- | --- | --- | --- | --- | --- | --- |
| COC(=O)C(CCCN=C(N)N)NS(=O)(=O)c1ccc(C)cc1 (centres undefined) | 0.92 (inactive) | 0.589 | 8520 | 9260 | -0.296 (inactive) | 0.752 |
| CCCCCCOC(=O)N=C(N)c1ccc(NCc2nc3cc(C(=O)N(CCC(=O)OCC)c4ccccn4)ccc3n2C)cc1 | 0.94 (inactive) | 0.85 | 8810 | 9380 | -0.278 (inactive) | 0.124 |
| COc1cc2c(cc1O)CC[C@@H]1[C@H]2CC[C@]2(C)C(O)CC[C@@H]12 (some centres undefined) | 1.05 (inactive) | 0.703 | 1820 | 1740 | 1.32 (inactive) | 0.434 |
| CC1(C)C(OC2OC(C(=O)O)C(O)C(O)C2OC2OC(C(=O)O)C(O)C(O)C2O)CC[C@@]2(C)[C@H]1CC[C@]1(C)[C@H]2C(=O)C=C2[C@H]3C[C@@](C)(C(=O)O)CC[C@]3(C)CC[C@]21C (some centres undefined) | 0.916 (inactive) | 0.946 | 8230 | 8990 | -0.0747 (inactive) | -0.803 |
| O=C(c1ccc(F)cc1)N1CCCC(c2nc(-c3ccc(F)cc3)no2)C1 (centres undefined) | 0.877 (inactive) | 0.718 | 8270 | 9420 | -0.287 (inactive) | -0.496 |
| CCNC(=O)Nc1ccc(-c2nc3c(c(N4CCOCC4C)n2)CCN(C2COC2)C3)cc1 (centres undefined) | 0.905 (inactive) | 0.555 | 2790 | 3080 | 2.89 (active) | -0.834 |
| C[C@]12CCC(=O)C=C1CC[C@@H]1[C@H]2C(O)C[C@@]2(C)[C@H]1CC[C@@]2(O)C(=O)CO (some centres undefined) | 0.923 (inactive) | 0.886 | 5230 | 5670 | -0.31 (inactive) | -0.201 |
| CON=C(C(=O)NC1C(=O)N2C(C(=O)OCOC(=O)C(C)(C)C)=C(C=Cc3scnc3C)CS[C@H]12)c1csc(N)n1 (some centres undefined) | 0.852 (inactive) | 0.561 | 7580 | 8900 | -0.26 (inactive) | 0.818 |
| Cc1ccccc1CN1C2=NCCN2C(=O)C2=C1CCN(Cc1ccccc1)C2 | 0.955 (inactive) | 0.31 | 8710 | 9120 | -0.516 (inactive) | 0.0586 |
| CCc1cc2c(cc1CC)CC(NCC(O)c1ccc(O)c3[nH]c(=O)ccc13)C2 (centres undefined) | 1.01 (inactive) | 0.491 | 7460 | 7410 | -0.199 (inactive) | -0.118 |
| O=S(=O)(NCCNCC=Cc1ccc(Br)cc1)c1cccc2cnccc12 | 0.834 (inactive) | 0.904 | 8100 | 9710 | -0.305 (inactive) | 0.0221 |
| O=C1c2ccc(Nc3ccc(F)cc3F)cc2CCc2ccc(OCC(O)CO)cc21 (centres undefined) | 0.924 (inactive) | 0.413 | 6890 | 7450 | -0.55 (inactive) | 0.56 |
| CC(=O)O[C@@]1(C(C)=O)CC[C@H]2[C@@H]3CCC4=CC(=O)CCC4=C3C(c3ccc(N(C)C)cc3)C[C@@]21C (some centres undefined) | 1.04 (inactive) | 0.797 | 6660 | 6380 | -0.373 (inactive) | -0.0703 |
| CC(=O)Nc1nc2c(Oc3cc(-c4ccc(C(F)(F)F)cc4)ncn3)cccc2s1 | 0.981 (inactive) | 0.45 | 8510 | 8670 | -0.457 (inactive) | -0.29 |
| COc1ccc(NS(=O)(=O)c2sc3ccc(Cl)cc3c2C)cc1N1CCNCC1 | 0.966 (inactive) | 0.423 | 7390 | 7650 | -0.345 (inactive) | -0.0807 |
| CCCC1CC(C(=O)NC(C(C)O)[C@@H]2OC(SC)C(O)C(O)C2O)N(C)C1 (some centres undefined) | 0.883 (inactive) | 0.66 | 9270 | 10500 | -0.388 (inactive) | -0.162 |
| COc1c(O)cc2c(c1O)[C@@H]1OC(CO)C(O)C(O)[C@H]1OC2=O (some centres undefined) | 0.888 (inactive) | 1.9 | 8260 | 9300 | -0.313 (inactive) | 0.533 |
| O=C1CCC[C@@H]2[C@@H]3CCC[N+]4([O-])CCC[C@H](CN12)[C@@H]34 (some centres undefined) | 0.977 (inactive) | 0.789 | 9620 | 9840 | -0.359 (inactive) | 0.579 |
| NCc1c[nH]c(=S)n1C1CCc2c(F)cc(F)cc2C1 (centres undefined) | 0.817 (inactive) | 2.13 | 7940 | 9720 | -0.197 (inactive) | -0.149 |
| CON=C(C(=O)N[C@@H]1C(=O)N2C(C(=O)O)=C(CSC(=O)c3ccco3)CS[C@H]12)c1csc(N)n1 | 0.943 (inactive) | 1.19 | 9660 | 10200 | -0.295 (inactive) | 0.108 |
| Cn1nccc1-c1cc(C(=O)NCc2ccc(S(C)(=O)=O)cn2)c(=O)n(-c2cccc(C(F)(F)F)c2)c1 | 0.851 (inactive) | 0.538 | 8120 | 9540 | -0.549 (inactive) | 0.346 |
| C#C[C@]1(O)CC[C@H]2[C@@H]3CCC4=CC(=O)CC[C@@H]4[C@@H]3CC[C@@]21C | 0.857 (inactive) | 0.775 | 7940 | 9270 | -0.24 (inactive) | -0.172 |
